# Laboratory results published in PubChem BioAssay AID1851 (National Center for Advancing Translational Sciences (NCATS), 2009).
# Screen size: about 16,000 compounds; about 5,100 (32%) were called active. Another 25% or so got no clear call; they are omitted. This is one part of the list. A number with no mark means an inactive call. The call rests on the fitted dose curve; in most records, active means well fitted curve in the direction sought with a large enough effect; inconclusive means small, poorly fitted or top-dose-only effect, or effect the other way; inactive means no such curve, though single readings can be large or run the other way.
# Molecular target: Cytochrome P450 3A4 (Homo sapiens) (UniProt P08684)
# Experiment: Cytochrome panel assay with activity outcomes
# Details: recombinant CYP, pro-luciferin dealkylation, luminescence, p450-cyp3a4; series mostly up to 57.1 µM
# On the % scale 0 is the no-effect control and ±100 the full control effect.
# Cytochrome P450 3A4 (Homo sapiens), sequence (P08684 whole entry, looked up): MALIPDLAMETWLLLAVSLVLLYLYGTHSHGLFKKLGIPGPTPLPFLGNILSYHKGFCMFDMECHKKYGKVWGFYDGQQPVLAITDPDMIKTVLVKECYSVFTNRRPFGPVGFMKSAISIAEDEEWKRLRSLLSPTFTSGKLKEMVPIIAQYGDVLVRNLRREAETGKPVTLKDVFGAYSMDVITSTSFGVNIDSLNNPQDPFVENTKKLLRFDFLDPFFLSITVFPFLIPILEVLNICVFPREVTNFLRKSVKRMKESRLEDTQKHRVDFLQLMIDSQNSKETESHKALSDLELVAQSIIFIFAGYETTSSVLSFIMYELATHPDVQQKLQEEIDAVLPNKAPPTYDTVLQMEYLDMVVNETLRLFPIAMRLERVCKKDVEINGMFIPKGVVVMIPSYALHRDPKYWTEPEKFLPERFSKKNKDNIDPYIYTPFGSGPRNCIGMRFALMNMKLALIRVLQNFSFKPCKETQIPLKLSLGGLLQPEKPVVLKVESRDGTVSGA
Structure (SMILES),AC50,"activity, negative = inhibition"
Cc1ccc[n+](CC(=O)c2cc3ccccc3oc2=O)c1,,-4.17% [at 2.29 µM]
CCN(CC)CC[n+]1ccc2c(C)c3[nH]c4ccccc4c3c(C)c2c1,,-16.9% [at 11.4 µM]
Cc1ccccc1-c1nccc(-n2ccnc2)n1,1 µM (active),
CC(C)(C)NC(=O)C(Cc1ccccc1)NS(=O)(=O)c1ccc2c(c1)CCC(=O)N2 (centres undefined),3.16 µM (active),
O=[N+]([O-])c1ccc(NN=C2c3ccccc3Cc3ccccc32)c([N+](=O)[O-])c1,,-5.06% [at 11.4 µM]
COc1ccc(CNC(=O)c2csc(Cc3ccc(Cl)cc3)n2)cc1,3.55 µM (active),
O=C(Nc1cccc2ncccc12)c1ccc(-c2ccc(Br)cc2)o1,2.82 µM (active),
NC(N)=N[C@@H]1C(O)[C@H](N=C(N)N)[C@@H](O)C(O)[C@H]1O (some centres undefined),,12.2% [at 11.4 µM]
Cc1[nH]c2c(C)cccc2c1CCNC(=O)c1ccc2c(c1[N+](=O)[O-])C(=O)c1ccccc1C2=O,3.16 µM (active),
Cc1nnc(NS(=O)(=O)c2ccc(N)cc2)s1,,-9.45% [at 25.6 µM]
COc1ccccc1-c1ccc2ncnc(NCCNC(C)=O)c2c1,20 µM (active),
COC(=O)c1ccc(NC(=O)c2ccccc2)o1,,-12.8% [at 2.29 µM]
Cc1noc(C)c1-c1cc(N2CCN(C)CC2)ncn1,inactive,
CCOC(=O)N1N=C(c2ccccc2)CC1(O)C(F)(F)F (centres undefined),,2.59% [at 11.4 µM]
O=C(O)CCC(=O)N1CCC[C@H]1C(=O)O,inactive,
COc1cc(C2C(C(=O)OCCC#N)=C(C)NC3=C2S(=O)(=O)c2ccccc23)cc(OC)c1OC (centres undefined),5.01 µM (active),
O=C1/C(=N\O)Cc2ccccc21,inactive,
COc1ccc(C(=O)Nc2ccc(Cl)cn2)cc1Cl,28.2 µM (active),
CC(C)COCC1CC2(CC(C)(c3csc(N)n3)OC2=O)C(=O)O1 (centres undefined),14.1 µM (active),
CCCCn1c(SCc2c(C)noc2C)nc2cc(S(N)(=O)=O)ccc21,0.708 µM (active),
COc1ccccc1CNc1cc(-c2ccoc2)ncn1,15.8 µM (active),

Structure (SMILES),AC50,"activity, negative = inhibition"
CN1[C@@H](CC(=O)c2ccccc2)CCC[C@@H]1C[C@@H](O)c1ccccc1,inactive,
COc1ccccc1C1=NOC(COC(=O)c2ccc3ccccc3n2)C1 (centres undefined),17.8 µM (active),
O=C(/C=C/c1ccc(Br)cc1)NC1CCCCCC1,,-12.6% [at 11.4 µM]
Cc1cnc(CNc2ncncc2-c2cccc(NS(C)(=O)=O)c2)cn1,3.16 µM (active),
O=C(Nc1ccc2c(c1)OCCO2)C1CCN(C(=O)c2ccccc2)CC1,inactive,
CSc1cc(C)nc(NC(C)=O)n1,inactive,
CCn1c(=O)[nH]c2ccccc21,inactive,
CC(=O)N1CCN(S(=O)(=O)c2ccccc2)C1c1ccccc1 (centres undefined),11.2 µM (active),
COC(=O)[C@H](CCSC)NC(=O)C/C=C\[C@@H](C)CO,,-19.4% [at 11.4 µM]
CC[C@@H]1CC(=O)N(SC[C@H](N)C(=O)O)C1=O,,-4.06% [at 11.4 µM]
CC(C)Oc1ccc2c(=O)c3cc(C(=O)O)ccc3oc2c1,inactive,
COc1ccc(/C=N/NC(N)=S)cc1OC(=O)c1cccc2ccccc12,2.24 µM (active),
CCOC(=O)c1oc2ccccc2c1NC(=O)c1cc(OC)cc(OC)c1,7.94 µM (active),
COc1ccc(-c2nn3cnnc3s2)cc1OC,14.1 µM (active),
CCc1cccc(C)c1NC(=O)CSc1nc2ccc(N3C(=O)c4ccccc4C3=O)cc2s1,4.47 µM (active),
Cc1nn(-c2ccc(F)cc2)c(Cl)c1/C=C(\CCC(=O)O)c1nc2ccccc2s1,inactive,
Cn1cc(-c2nc3cnc(Oc4ccccc4)nc3n(C)c2=O)c2ccccc21,inactive,
COc1ccc(NC(=O)N2CCC3(CC2)CCN(C(=O)c2ccco2)CC3)cc1,inactive,
COc1ccccc1CNc1ncncc1-c1cccnc1,0.794 µM (active),
COc1cccc(-c2csc(N3CCN(CC(=O)NNC(=O)c4ccc(Cl)cc4)CC3)n2)c1,11.2 µM (active),
CCn1c(SCC(=O)N/N=C/C=C\c2ccccc2[N+](=O)[O-])nnc1-c1ccccc1,12.6 µM (active),

Structure (SMILES),AC50,"activity, negative = inhibition"
Clc1ccccc1-c1nc(N/N=C/c2cccnc2)c2ccccc2n1,1.41 µM (active),
C[N+](C)(C)CCOC(N)=O,inactive,
O=C(Nc1ccccc1)OCc1cc(-c2ccc(Cl)cc2)on1,,3.33% [at 2.29 µM]
O=C(c1cc(C(F)(F)F)cc(C(F)(F)F)c1)N1CCC2(CC1)CN(c1ccccn1)C2,inactive,
CCN(CC)N=Nc1[nH]nc2nc(C)cc(C)c12,,-15.1% [at 11.4 µM]
CCOC(=O)c1cc2sc(C)cc2n1CCCN1C(=O)c2ccccc2C1=O,3.16 µM (active),
Nc1nc(SCc2ccccc2[N+](=O)[O-])c2[nH]cnc2n1,3.16 µM (active),
CC(=O)N[C@@H](C(=O)O)C(C)(C)SN=O,inactive,
CC(C)n1nnnc1-c1cc(Cl)cc(Cl)c1,,11.3% [at 2.29 µM]
CCCNC(=O)c1c(C)cc(=O)oc1C,inactive,
O=C(Nc1ccc2ccccc2c1)[C@@H]1C[C@H]1[C@@H](NP(=O)(c1ccccc1)c1ccccc1)c1ccccc1,inactive,
CCCCc1ccc(NC(=S)NCc2cccs2)cc1,,-10% [at 2.29 µM]
CCCCN=c1sc(C(=O)OC)cc(=O)n1CCCC,inactive,
COc1cc2c(C(=O)NCc3ccc(C)o3)cn(CC(C)C)c(=O)c2cc1OC,,-15.9% [at 2.29 µM]
COc1ccc(-n2c(=O)cnc3cnc(Oc4ccccc4)nc32)cc1,15.8 µM (active),
CC(C)OC(=O)C1=C2SCC(=O)N2C(N)=C(C#N)C1,,-16.2% [at 11.4 µM]
CC(C(=O)NC1CCCC1)N(C(=O)c1ccc(-c2ccccc2)[nH]1)c1ccccc1F (centres undefined),3.98 µM (active),
O=C(O)c1ccccc1OP(=O)(O)O,,-3.92% [at 25.6 µM]
C=CC[C@@H]1C=C[C@H](O/N=C(\C)CCN2CCCCc3nc(C)c(C)cc32)[C@H](CO)O1,3.98 µM (active),
N#C/C(=C\c1ccc(Cl)cc1)c1nc2ncccc2[nH]1,,-7.91% [at 2.29 µM]
CCN=C1NN=C(c2ccc(C)cc2)CS1,15.8 µM (active),

Structure (SMILES),AC50,"activity, negative = inhibition"
CO[C@]1(NC(=O)CSCC#N)C(=O)N2C(C(=O)O)=C(CSc3nnnn3C)CS[C@H]21,inactive,
COc1cccc([C@@H]2Oc3ccc(OC)cc3/C(=N/O[C@@H](C)CN3CCCc4nc(C)c(C)cc43)[C@@H]2O)c1,3.16 µM (active),
COC(=O)N1CCC2(CC1)CN(c1cccc(-c3ccccc3)c1)C2,inactive,
O=C(CCN1CCCCC1)N1CCc2c([nH]c3ccccc23)[C@H]1c1cccnc1,,-11.2% [at 11.4 µM]
Cc1noc(C)c1-c1ccc2ncnc(NC3CCNCC3)c2c1,inactive,
CCOC(=O)CNC(=O)c1cccnc1,,4.45% [at 11.4 µM]
COC(=O)[C@@H]1O[C@@H](SCCN)[C@@H](O)[C@H](O)[C@H]1O,,-3.54% [at 11.4 µM]
Cc1[nH]nc2nc(SCC(=O)NCC3CCCO3)n(-c3ccc(Br)cc3)c(=N)c12 (centres undefined),11.2 µM (active),
CN1CCN(c2ncc3nc(-c4cccc(C#N)c4)c(=O)n(C)c3n2)CC1,inactive,
CCCCCC(=O)Nc1cc2[nH]c(=O)cc(COC)c2cc1C,inactive,
CC(C)On1c(SC(C)C)nc2ccccc2c1=O,,22.8% [at 11.4 µM]
Cc1noc(C)c1-c1cncnc1NCc1ccccc1,2 µM (active),
O=C(NNC(=O)c1cccnc1)Nc1cccc2ccccc12,,14.6% [at 0.457 µM]
COc1ccc(NC(=S)N2CCN(C/C=C/c3ccccc3)CC2)cc1OC,17.8 µM (active),
CCC[C@@H]1C[C@@]1(CCC)C(NC(=O)c1ccco1)c1ccc(Cl)cc1 (some centres undefined),12.6 µM (active),
COc1ccccc1CNc1ncnc2ccc(-c3ccc4c(c3)OCO4)cc12,1.26 µM (active),
CCC(C)n1c(NC(=O)c2ccccc2)c(C#N)c2nc3ccccc3nc21 (centres undefined),inactive,
COc1cccc(Cn2c(=O)c(-c3ccccc3)nc3cnc(OC)nc32)c1,7.94 µM (active),
O=C(Cn1cnc2ccccc21)NC(c1ccccc1)c1ccccc1,7.94 µM (active),
CN1CCN(CN2C(=O)C3C4C=CC(C3C2=O)C2C3C(=O)N(CN5CCN(C)CC5)C(=O)C3C42)CC1 (centres undefined),,-12.9% [at 11.4 µM]
CCn1c(SCC(=O)N2CCOCC2)nc2oc3c(Cl)cc(Cl)cc3c(=O)c2c1=O,11.2 µM (active),
